FBPA coupling cs = inhibits coupling enzyme system, counter-screen for aldolase hits | coupling enzyme system counterscreen, AmpLite Red fluorescence | activity change, negative = inhibition, % at 58.2 µM, hits read low | 290,000 compounds, 0.67% hits | AID 2472; in the data active = activity change below about -30%
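Counterscreen lacking aldolase: glyceraldehyde-3-phosphate coupling-enzyme reagent preincubated 10 min at RT with compound (at 57.5 uM final), then substrate/coupling system with AmpLite Red added; fluorescence read at 525/598 nm after 20 min RT.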
G9a block = blocks human histone lysine methyltransferase G9a. Q96KQ7. 350,000 compounds, 8.8% hits. G9a H3K9 monomethylation, AlphaScreen, 2 h. Potency, µM (titrated, usually from 102 µM), for the others: at the top dose activity, negative = inhibition, actives largely listed as inhibitors. AID 504332; note: potency is the fitted concentration of half-maximal effect; nearly all actives have a fitted effect of over 75% in size
Target sequence (Q96KQ7 913-1193 limits assumed): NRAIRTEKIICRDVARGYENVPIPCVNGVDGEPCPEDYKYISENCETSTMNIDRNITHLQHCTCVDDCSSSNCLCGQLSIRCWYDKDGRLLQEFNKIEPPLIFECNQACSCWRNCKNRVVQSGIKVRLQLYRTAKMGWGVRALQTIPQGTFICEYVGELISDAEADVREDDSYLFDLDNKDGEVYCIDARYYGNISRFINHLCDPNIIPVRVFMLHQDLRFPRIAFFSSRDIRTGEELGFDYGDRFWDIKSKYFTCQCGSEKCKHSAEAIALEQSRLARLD
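Using a bead-based AlphaScreen, monomethylated H3K9 product from 2 h room-temperature reactions (G9a 20 nM, peptide 500 nM, SAM 20 uM) was detected with 0.5 ug/mL rabbit anti-H3K9me1 antibody.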
Sfp PPTase inh = blocks B. subtilis Sfp PPTase activity | 310,000 compounds, 3.5% hits | Potency, µM, for inactives: largest response in the series, negative = inhibition, actives largely listed as inhibitors | Q9F4F7 | Biochemical Sfp PPTase activity, qHTS;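 note: the enzyme is Sfp with the accession as filed and its product quenches rhodamine fluorescence; potency is the fitted concentration of half-maximal effect; 0% = enzyme reaction without inhibitor and -100% = no enzyme wells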
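After 15 min at room temperature with compound, 15 nM Sfp received 5 uM rhodamine-CoA plus 12.5 uM BHQ-2-ybbR (50 mM Hepes pH 7.6, 10 mM MgCl2). Rate came from the fluorescence difference over 30 min, ex 525/em 598 nm.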
Tau fibril ThT = tau fibrillization inhibition (ThT binding). P10636. recombinant tau K18 P301L, heparin-induced fibrillization, ThT fluorescence. Potency, µM (titrated, usually from 57.4 µM), for inactives: at the top dose activity, negative = inhibition, most hits filed as inhibitors. AID 1460. 270,000 compounds, 2.1% hits; note: potency is the fitted concentration of half-maximal effect; nearly all actives have a fitted effect of over 55% in size
Target sequence (P10636 561-689 P618L limits assumed): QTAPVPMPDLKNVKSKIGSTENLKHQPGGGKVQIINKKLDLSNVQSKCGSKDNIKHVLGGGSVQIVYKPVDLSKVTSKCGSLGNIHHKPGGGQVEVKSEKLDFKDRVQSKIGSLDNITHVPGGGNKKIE
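Fibril formation assay: tau K18 P301L at 15 uM with trace Alexa 594 label, heparin inducer 20 uM, pH 7 sodium acetate buffer, 37 C for 6 hr; endpoint ThT signal.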
Tau fluor counter = counter-screen for tau fibril formation inhibitors; tau K18 P301L (four-repeat tau fragment) Alexa594 fluorescence, heparin fibrillization; Potency, µM (doses to about 57.7 µM), inactives show at the top dose activity change, negative = decrease; 280,000 compounds, 0.93% hits; note: potency is the fitted concentration of half-maximal effect; nearly all actives have a fitted effect of over 55% in size
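Human K18 P301L tau (15 uM unlabeled plus 0.24 uM Alexa 594-labeled, final) in 100 mM sodium acetate pH 7 was mixed with compound and 20 uM heparin and incubated 6 hr at 37 C.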
Tau fibril FP = blocks human tau fibril formation measured by polarization. K18 P301L tau heparin fibrillization, Alexa594 FP, 6 h. 280,000 compounds, 0.39% hits. Potency, µM (titrated, usually from 57.7 µM), without a hit: top-dose activity, negative = inhibition, actives largely listed as inhibitors. AID 1468; note: potency is the fitted concentration of half-maximal effect; nearly all actives have a fitted effect of over 55% in size
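Read-out: fluorescence polarization of Alexa 594-labeled tau (0.24 uM), 555 nm excitation, 632 nm emission. Mixtures held 15 uM unlabeled K18 P301L, compound and 20 uM heparin, pH 7 acetate buffer, incubated 6 hr at 37 C.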
An asterisk follows results filed as active; [ ] = another dose, or the depositor's remark. In the library only some 11% were active in any assay of this set; here they are far more common. Unless noted, calls come from the whole dose curve; as a rule, active = well fitted curve in the direction sought with a large enough effect; inconclusive = small, poorly fitted or top-dose-only effect, or another doubt; inactive = no such curve, though single readings can be large; an effect the other way counts as inactive or inconclusive. Unless noted, % is set by controls: 0 for no effect and ±100 for the full control effect.

How did O=C(NC(=S)N(Cc1ccccc1)c1ccccn1)C1CCCCC1 do in these assays?
FBPA coupling cs: -1.8; G9a block: 28.2µM*; Sfp PPTase inh: -1.5%; Tau fibril ThT: -14.8%; Tau fluor counter: -7.5%; Tau fibril FP: -6.9%

What do the screens show for `CC(C)Oc1ccc(OCCSc2nc3ccccc3n2CC(=O)O)cc1`?
FBPA coupling cs: 6.8; G9a block: 50.1µM*; Sfp PPTase inh: -1.2%

What do the screens show for `Cc1ccc(-c2cc(-c3ccccc3[N+](=O)[O-])[nH]n2)c(O)c1`?
FBPA coupling cs: -3.2; G9a block: 20.4%[0.501 µM]; Sfp PPTase inh: -5.8%; Tau fibril ThT: inconclusive; Tau fluor counter: inconclusive; Tau fibril FP: -1.7%

How did N#Cc1nc(-c2cccc(Cl)c2)oc1N1CCC(C(N)=O)CC1 do in these assays?
FBPA coupling cs: -1.9; G9a block: -0.4%; Sfp PPTase inh: 2.4%

What do the screens show for `CC1(C)CC2CC(C)(CN2Cc2c(O)ccc3ccccc23)C1` (centres undefined)?
FBPA coupling cs: -15.8; G9a block: 10µM*; Sfp PPTase inh: -0.8%; Tau fibril ThT: inconclusive; Tau fluor counter: inconclusive; Tau fibril FP: 18.4%

How did CC(=O)N1CCOc2cc(S(=O)(=O)N(C)Cc3ccccc3)c(Cl)cc21 do in these assays?
G9a block: -22.5%[59 µM]; Tau fibril ThT: 4.3%; Tau fluor counter: -4.0%; Tau fibril FP: -11.8%

Results for CCOc1ccc(NC(=O)Cn2c(=O)n(CCC(=O)NCCc3ccccc3)c(=O)c3ccccc32)cc1 ?
G9a block: -4.2%[59 µM]; Tau fibril ThT: 2.2%; Tau fluor counter: -1.3%; Tau fibril FP: -10.3%

What do the screens show for `O=[N+]([O-])c1ccc(/C=C/c2ccc3cccc([N+](=O)[O-])c3n2)cc1`?
FBPA coupling cs: -11.4; G9a block: inconclusive; Sfp PPTase inh: -18.9%; Tau fibril ThT: -0.3%; Tau fluor counter: -6.6%; Tau fibril FP: 0.6%

What do the screens show for `O=C(O)c1cc([N+](=O)[O-])cc2c1nnn2O`?
FBPA coupling cs: 0.2; G9a block: inconclusive; Sfp PPTase inh: -2.5%; Tau fibril ThT: inconclusive; Tau fluor counter: -21.9%; Tau fibril FP: inconclusive

Results for Cc1ccc(-n2ncc(C(=O)NCc3ccco3)c2C2CCN(C(=O)OC(C)(C)C)CC2)cc1 ?
G9a block: inconclusive; Tau fibril ThT: 2.4%; Tau fluor counter: -5.8%; Tau fibril FP: -0.3%

Results for O=C(CCC1CCCC1)N1CCC(N2CCCCCC2)CC1 ?
FBPA coupling cs: -2.3; G9a block: inconclusive; Sfp PPTase inh: -5.3%; Tau fibril ThT: 8.9%; Tau fluor counter: 7.8%; Tau fibril FP: -0.2%

How did Clc1ccc(CN2CCC(Cc3ccccc3)CC2)cc1 do in these assays?
FBPA coupling cs: 1.4; G9a block: 4.47µM*; Sfp PPTase inh: inconclusive; Tau fibril ThT: -4.5%; Tau fluor counter: -6.0%; Tau fibril FP: 3.1%

What do the screens show for `COc1cc(/C=C(/C#N)c2nc3ccccc3[nH]2)ccc1Oc1ncccc1[N+](=O)[O-]`?
FBPA coupling cs: 1.6; G9a block: 5.9%; Sfp PPTase inh: 0.5%; Tau fibril ThT: inconclusive; Tau fluor counter: inconclusive; Tau fibril FP: 9.2%

How did CCC(=O)Oc1ccc(C2NC(=O)c3ccccc3O2)cc1OC (centres undefined) do in these assays?
FBPA coupling cs: -2.7; G9a block: 10.4%; Sfp PPTase inh: 16.1%

What do the screens show for `CCCCNc1nc(C)nc2c1nc(C)n2CCC`?
FBPA coupling cs: -1.9; Sfp PPTase inh: 28.7%; Tau fibril ThT: 0.5%; Tau fluor counter: 1.7%; Tau fibril FP: 6.5%

What do the screens show for `Nc1ncnc2c1ncn2C1OC(C(=O)NC2CC2)C(O)C1O` (centres undefined)?
G9a block: -5.3%[59 µM]

What do the screens show for `CN(C(=O)COC(=O)c1ccccc1Nc1ccccc1)c1c(N)n(Cc2ccccc2)c(=O)[nH]c1=O`?
G9a block: 14.1µM*

Results for O=C(Nc1nc(-c2ccccn2)cs1)c1ccco1 ?
FBPA coupling cs: -9.0; G9a block: 20µM*; Sfp PPTase inh: -49.8%; Tau fibril ThT: inconclusive; Tau fluor counter: -14.7%; Tau fibril FP: 0.6%

What do the screens show for `CCOc1cc(C(=S)N2CCOCC2)ccc1OC(=O)c1cc(OC)c(OC)c(OC)c1`?
FBPA coupling cs: -0.9; G9a block: 4.4%; Sfp PPTase inh: 12.9%

What do the screens show for `COc1ccc(CNC2CCCc3ccccc32)cc1OC` (centres undefined)?
FBPA coupling cs: 3.8; G9a block: inconclusive; Sfp PPTase inh: -5.7%; Tau fibril ThT: -3.0%; Tau fluor counter: 3.9%; Tau fibril FP: -1.7%

How did CC(C)OC(=O)CC(=O)CSc1nc2c(cc1C#N)CCC2 do in these assays?
FBPA coupling cs: -2.5; G9a block: 44.7µM*; Sfp PPTase inh: -20.6%; Tau fibril ThT: -8.5%; Tau fluor counter: -12.9%; Tau fibril FP: -3.9%

Results for CCCNC(=O)CN1C(=O)c2c(c3ccccc3n2C)C1c1ccc(OC)cc1 (centres undefined) ?
G9a block: inconclusive; Tau fibril ThT: -2.7%; Tau fluor counter: -1.2%; Tau fibril FP: 9.0%

Results for CC(=O)c1nnn(-c2cccc([N+](=O)[O-])c2)c1C ?
FBPA coupling cs: -38.5*; G9a block: inconclusive; Sfp PPTase inh: 8.0%; Tau fibril ThT: -4.1%; Tau fluor counter: -3.2%; Tau fibril FP: -2.8%

Results for O=C(NNC(=S)Nc1ccc(F)c(Cl)c1)c1ccccc1Br ?
FBPA coupling cs: 2.1; G9a block: -39.4%[12.7 µM]; Sfp PPTase inh: 56.2µM*; Tau fibril ThT: inconclusive; Tau fluor counter: -22.3%; Tau fibril FP: -6.9%

Results for CC(C)Sc1nnc(CNC(=O)C23CC4CC(CC(C4)C2)C3)n1C1CCCCC1 ?
FBPA coupling cs: -1.8; G9a block: 20µM*; Sfp PPTase inh: -6.3%; Tau fibril ThT: -0.9%; Tau fluor counter: -0.5%; Tau fibril FP: -5.6%

What do the screens show for `Cn1ccnc1Sc1nc2ccccc2nc1NS(=O)(=O)c1ccccc1`?
FBPA coupling cs: 7.0; G9a block: -28.1%[59 µM]; Sfp PPTase inh: 50.1µM*; Tau fibril ThT: 4.7%; Tau fluor counter: 12.5%; Tau fibril FP: -3.0%

What do the screens show for `CCC(C)c1ccccc1OCCCN(C)Cc1ccccc1` (centres undefined)?
FBPA coupling cs: 0.7; G9a block: 11.2µM*; Sfp PPTase inh: -0.7%

Results for Cn1cnnc1Sc1nc2ccccc2nc1NS(=O)(=O)c1ccccc1 ?
FBPA coupling cs: -8.0; G9a block: 50.1µM*; Sfp PPTase inh: 1.0%; Tau fibril ThT: -1.5%; Tau fluor counter: 7.2%; Tau fibril FP: -4.2%

Results for CCCCCCCCCCCCCCC(C(=O)O)C(O)(CC(=O)OC)C(=O)O (centres undefined) ?
FBPA coupling cs: 19.3; Sfp PPTase inh: inconclusive; Tau fibril ThT: -4.4%; Tau fluor counter: 11.3%; Tau fibril FP: 12.4%

From PubChem BioAssay
